The values below come from PubChem BioAssay (Tox21).

Results filed as inconclusive are left out. Activity calls are given as the source filed them. Unless noted, calls come from the whole dose curve; as a rule, active = well fitted curve in the direction sought with a large enough effect in the repeat runs; inconclusive = weak or mixed curves; inactive = no such curve, though single readings can be large; an effect the other way counts as inactive or inconclusive.

Assay [1] is described as follows: qHTS assay to identify small molecule antagonists of the estrogen related receptor (ERR) signaling pathway - cell viability counter screen (AID 1224818).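 Note: series mostly up to about 46 µM; viability measured after 17.5 h of compound exposure.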 A digest of the protocol: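 Here, ERR cells are plated at 2,000 cells per well, allowed 6 h to attach, and treated with compounds in DMSO for 17.5 h at 37 C. CellTiter-Fluor is then added and fluorescence read after 30 min.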

The nature of assay [2]: qHTS assay to identify small molecule antagonists of the estrogen related receptor (ERR) signaling pathway (AID 1224819;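 note: luminescence from an ERR-driven luciferase reporter measured with One-Glo reagent; series mostly up to about 46 µM; nearly all actives have a fitted effect of over 50% in size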). The procedure, abridged: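 LOPAC library screened for antagonism as reduced One-Glo luminescence in ERR reporter cells (2,000/well). Compounds were added after 6 h pre-incubation and left 18 h at 37C; reading followed a 30 min room-temperature reagent step.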

Assay [3] in a line: qHTS assay to identify small molecule agonists of the estrogen related receptor (ERR) signaling pathway (AID 1224820). The procedure, abridged:
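ERR reporter cells (NTP line) plated 2,000/well, incubated 6 h at 37 C/5% CO2, then pinned with compounds in DMSO and held 18 h at 37 C. One-Glo added; luminescence read after 30 min at room temperature.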
For orientation: qHTS replaces the single test concentration by a dilution series.

For assay [4], the system named is estrogen-related receptor alpha (ERRalpha) with PGC-1alpha coactivator, human. Briefly: qHTS assay to identify small molecule antagonists of the estrogen related receptor signaling pathway with the pleiotropic PPARgamma coactivator (PGC) (AID 1224821; calls by dose curve;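 note: series mostly up to about 46 µM; lower luminescence signal means antagonism of PGC/ERR signalling; nearly all actives have a fitted effect of over 50% in size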). A digest of the protocol: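 Cells engineered for PGC/ERR signalling (line from NTP) were plated 6 h at 37 C/5% CO2, then exposed to DMSO-dissolved compound for 18 h at 37 C. Luciferase activity was read by One-Glo luminescence after 30 min at room temperature.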

Assay [5] in a line: qHTS assay to identify small molecule antagonists of the estrogen related receptor signaling pathway with the pleiotropic PPARgamma coactivator (PGC) cell viability counter screen (AID 1224822; note: series mostly up to about 46 µM). A digest of the protocol:
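qHTS format, DMSO compound stocks pin-transferred onto PGC/ERR cells 6 h after plating; 17.5 h exposure at 37 C, then CellTiter-Fluor fluorescence.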

A short description of assay [6]: qHTS assay to identify small molecule agonists of the retinoic acid receptor (RAR) signaling pathway (AID 1159553). Note: potency is the fitted concentration of half-maximal effect. A digest of the protocol: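 Cell line C3RL4, RARE luciferase reporter. Treatment: compounds in DMSO, 6 hr, 37 C, 5% CO2, after overnight plating. Detection: luminescence, 30 min RT after reagent.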
The nature of assay [7]: qHTS assay to identify small molecule agonists of the estrogen related receptor signaling pathway with the pleiotropic PPARgamma coactivator (PGC) (AID 1224823). A digest of the protocol: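 PGC/ERR reporter cells were seeded, rested 6 h at 37 C/5% CO2, then exposed to compounds in DMSO by pin transfer for 18 h at 37 C. Luciferase activity was read as luminescence after One-Glo reagent and 30 min at room temperature.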

The target of assay [8] is Luciferin 4-monooxygenase (Photinus pyralis) (UniProt P08659). Briefly: qHTS assay to identify small molecule inhibitors of firefly luciferase (AID 1224835). Note: nearly all actives have a fitted effect of over 25% in size. Note: potency is the fitted concentration of half-maximal effect. The procedure, abridged: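 Inhibition of purified Photinus luciferase is measured by luminescence. Substrate levels (D-luciferin, ATP) sit at their KM values. Each compound is tested in a concentration series.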
Luciferin 4-monooxygenase (Photinus pyralis), sequence (P08659 whole entry, looked up): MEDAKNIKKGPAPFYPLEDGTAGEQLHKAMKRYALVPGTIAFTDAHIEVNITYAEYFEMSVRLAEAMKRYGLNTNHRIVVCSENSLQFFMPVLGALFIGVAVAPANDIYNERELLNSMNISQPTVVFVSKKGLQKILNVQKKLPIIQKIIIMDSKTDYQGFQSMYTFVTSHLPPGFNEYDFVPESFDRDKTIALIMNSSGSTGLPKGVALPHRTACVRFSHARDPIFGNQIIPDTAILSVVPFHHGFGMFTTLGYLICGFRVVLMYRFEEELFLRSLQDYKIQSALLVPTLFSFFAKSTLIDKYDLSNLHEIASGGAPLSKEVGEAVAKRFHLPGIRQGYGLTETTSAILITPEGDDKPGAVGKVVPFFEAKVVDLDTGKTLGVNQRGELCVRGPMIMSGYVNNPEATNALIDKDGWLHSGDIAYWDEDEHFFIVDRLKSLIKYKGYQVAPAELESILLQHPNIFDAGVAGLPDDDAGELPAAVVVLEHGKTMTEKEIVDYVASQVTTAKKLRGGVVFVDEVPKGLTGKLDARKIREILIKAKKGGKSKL
Assay [9] is described as follows: qHTS assay to identify small molecule antagonists of the constitutive androstane receptor (CAR) signaling pathway - cell viability counter screen (AID 1224837). Note: nearly all actives have a fitted effect of over 45% in size. Note: potency is the fitted concentration of half-maximal effect. A digest of the protocol:
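Fluorescence from CellTiter-Fluor served as the viability signal. Human hepatoma HepG2 cells stably bearing hCAR and CYP2B6-2.2kb received compound plus CITCO (50 nM final) for 23 hr.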

In assay [10] the target is Nuclear receptor subfamily 1 group I member 3 (Homo sapiens) (UniProt Q14994). Briefly: qHTS assay to identify small molecule antagonists of the constitutive androstane receptor (CAR) signaling pathway (AID 1224838).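 Note: HepG2 cells stably expressing hCAR with CYP2B6 luciferase reporter stimulated by CITCO; nearly all actives have a fitted effect of over 40% in size.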 Note: potency is the fitted concentration of half-maximal effect. The procedure, abridged: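 Quantitative HTS in double-stable HepG2-CYP2B6-hCAR cells. After 4 h plating, cells get compound (15 concentrations) and CITCO at 50 nM final, incubate 24 h at 37 C, then ONE-Glo luminescence is read.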
Nuclear receptor subfamily 1 group I member 3 (Homo sapiens), sequence (Q14994 whole entry, looked up): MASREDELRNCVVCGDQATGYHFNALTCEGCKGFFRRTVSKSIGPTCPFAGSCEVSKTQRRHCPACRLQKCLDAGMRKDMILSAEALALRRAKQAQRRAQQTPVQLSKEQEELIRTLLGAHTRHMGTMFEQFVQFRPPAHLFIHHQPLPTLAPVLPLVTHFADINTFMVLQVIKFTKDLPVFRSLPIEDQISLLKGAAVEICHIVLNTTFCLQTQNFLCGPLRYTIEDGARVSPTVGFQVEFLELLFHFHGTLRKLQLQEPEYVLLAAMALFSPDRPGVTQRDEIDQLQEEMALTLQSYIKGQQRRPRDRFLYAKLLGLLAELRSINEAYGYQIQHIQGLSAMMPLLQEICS

Assay [11] has the same target. Briefly: qHTS assay to identify small molecule agonists of the constitutive androstane receptor (CAR) signaling pathway (AID 1224839).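 For activation: HepG2 cells stably carrying human CAR and a CYP2B6 luciferase reporter; series mostly up to about 92 µM.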 Note: nearly all actives have a fitted effect of over 15% in size. Note: potency is the fitted concentration of half-maximal effect. The procedure, abridged: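 Compounds tested at 15 concentrations on HepG2 cells stably harbouring hCAR and CYP2B6-2.2kb reporter constructs, co-treated with PK11195 (0.75 uM final), 24 h at 37 C; luminescent reporter signal quantified.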

Assay [12] is described as follows: qHTS assay to identify small molecule antagonists of the estrogen related receptor signaling pathway with the pleiotropic PPARgamma coactivator (PGC) from Tox21 10K library - cell viability counter screen (AID 1224840; active = well fitted cell-killing curve with a large enough effect in the repeat runs, not every such curve was filed as active; note: nearly all actives have a fitted effect of over 40% in size). A digest of the protocol:
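Compounds in DMSO, alongside positive and negative controls, were pinned onto PGC/ERR cells (2,000 per well). Exposure lasted 17.5 hours at 37 C, followed by a 30-minute CellTiter-Fluor incubation and fluorescence reading.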

Assay [13] in a line: qHTS assay to identify small molecule antagonists of the estrogen related receptor signaling pathway with the pleiotropic PPARgamma coactivator (PGC) from Tox21 10K library (AID 1224841; call rule not given here; note: actives are mostly falling curves and most rising ones were filed inactive; nearly all actives have a fitted effect of over 50% in size; note: potency is the fitted concentration of half-maximal effect). A digest of the protocol: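 Compound exposure ran 18 hours at 37 C in PGC/ERR cells (2,000/well) that had first rested 6 hours in a 37 C/5% CO2 incubator. Luciferase activity was then detected with One-Glo after a 30-minute room-temperature step.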

A short description of assay [14]: qHTS assay to identify small molecule agonists of the estrogen related receptor signaling pathway with the pleiotropic PPARgamma coactivator (PGC) from Tox21 10K library (AID 1224842). Note: nearly all actives have a fitted effect of over 15% in size. Note: potency is the fitted concentration of half-maximal effect. A digest of the protocol: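 Luminescence from One-Glo (30 min, room temperature) measured after PGC/ERR cells had 18 h at 37 C with pinned compound (23 nL in DMSO). Cells had been seeded at 2,000 per well and pre-incubated 6 h.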

Assay [15] addresses Thyrotropin receptor (Homo sapiens) (UniProt P16473). Briefly: qHTS assay to identify small molecule agonists of the thyroid stimulating hormone receptor (TSHR) signaling pathway (AID 1224843; calls by dose curve; note: nearly all actives have a fitted effect of over 45% in size). A digest of the protocol:
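HEK293 cells stably bearing the thyrotropin receptor were plated at 800 cells/well and challenged with compound (30 min, RT). Accumulated cAMP was quantified via cAMP-d2 competing for cryptate-tagged antibody.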

Assay [16] can be described thus: qHTS assay to identify small molecule agonists of the hypoxia (HIF-1) signaling pathway - cell viability counter screen (AID 1224844; calls by dose curve; note: nearly all actives have a fitted effect of over 50% in size; note: potency is the fitted concentration of half-maximal effect). The procedure, abridged: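 Luminescent ATP content (CellTiter-Glo, 30 min, room temperature) served as the viability measure in HRE-bla ME-180 cells exposed to compounds for 17 hrs in low-serum medium (0.5% dialyzed FBS).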
Assay [17] is described as follows: qHTS assay to identify small molecule agonists of H2AX (AID 1224845; active = well fitted activation curve with a large enough effect in the signal ratio in the repeat runs, not every such curve was filed as active; the % refers to the signal ratio). A digest of the protocol:
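Phospho-H2AX Ser139 measured by HTRF (ex 320 nm; em 665 and 620 nm) after 24 hr antibody incubation. Compounds, 15 concentrations, 0.76% DMSO, were applied to CHO-K1 cells for 3hr at 37C before lysis.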

Assay [18] can be described thus: qHTS assay to identify small molecule antagonists of the estrogen related receptor (ERR) signaling pathway from Tox21 library - cell viability counter screen (AID 1224834). Note: nearly all actives have a fitted effect of over 30% in size. Note: potency is the fitted concentration of half-maximal effect. A digest of the protocol:
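Viability readout (CellTiter-Fluor fluorescence, 30 min at 37 C) multiplexed with the ERR assay; cells treated 17.5 h at 37 C with compounds delivered in DMSO.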

Assay [19] in a line: qHTS assay to identify small molecule agonists of the constitutive androstane receptor (CAR) signaling pathway - cell viability counter screen (AID 1224836). Note: series mostly up to about 92 µM; nearly all actives have a fitted effect of over 45% in size. The procedure, abridged:
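23 h treatment, 37 C, 5% CO2. Cell line: HepG2 stably expressing hCAR with a CYP2B6-2.2kb construct. Co-treatment: PK11195, 0.75 uM final. Read-out: CellTiter-Fluor fluorescence intensity.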

The nature of assay [20]: qHTS assay to identify small molecule agonists of the hypoxia (HIF-1) signaling pathway (AID 1224846; active = well fitted activation curve with a large enough effect in the signal ratio in the repeat runs, not every such curve was filed as active; the % refers to the signal ratio). A digest of the protocol:
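Measured by blue/green FRET after loading CCF4-AM: beta-lactamase expressed from a hypoxia response element in ME-180 cells. Test agents were delivered in DMSO and left 17 hrs; cells had been plated 5 hrs earlier in low-serum (0.5% dialyzed FBS) medium.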

Thyrotropin receptor (Homo sapiens), sequence (P16473 whole entry, looked up): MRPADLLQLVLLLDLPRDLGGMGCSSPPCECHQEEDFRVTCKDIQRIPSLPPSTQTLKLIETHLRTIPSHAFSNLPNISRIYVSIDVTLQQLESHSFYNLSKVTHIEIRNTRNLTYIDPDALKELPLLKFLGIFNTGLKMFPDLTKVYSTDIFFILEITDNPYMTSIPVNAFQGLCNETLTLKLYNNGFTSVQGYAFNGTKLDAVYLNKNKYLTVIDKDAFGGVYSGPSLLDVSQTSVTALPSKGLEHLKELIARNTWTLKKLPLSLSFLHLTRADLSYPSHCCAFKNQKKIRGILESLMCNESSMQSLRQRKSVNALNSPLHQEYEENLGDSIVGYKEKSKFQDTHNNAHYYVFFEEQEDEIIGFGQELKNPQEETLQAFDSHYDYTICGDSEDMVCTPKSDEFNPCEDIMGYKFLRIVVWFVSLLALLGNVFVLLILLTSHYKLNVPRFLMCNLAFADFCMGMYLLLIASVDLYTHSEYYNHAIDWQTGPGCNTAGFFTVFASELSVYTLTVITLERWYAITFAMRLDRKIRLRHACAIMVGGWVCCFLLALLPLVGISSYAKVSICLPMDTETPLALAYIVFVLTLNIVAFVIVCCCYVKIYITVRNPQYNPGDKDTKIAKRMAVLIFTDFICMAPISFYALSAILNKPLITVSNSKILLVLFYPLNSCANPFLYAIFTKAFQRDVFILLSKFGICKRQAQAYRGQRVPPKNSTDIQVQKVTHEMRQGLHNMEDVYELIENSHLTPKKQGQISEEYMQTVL

Regarding `NC(=S)c1ccc[n+]([C@@H]2O[C@@H](COP(=O)([O-])OP(=O)(O)OC[C@H]3O[C@@H](n4cnc5c(N)ncnc54)[C@H](OP(=O)(O)O)C3O)C(O)C2O)c1` (some centres not stated), the Potency result in assay [1], in assay [2], in [3], in assay [4] and in assay [5] was “inactive” in each case.
Turning to `CCCOC(=O)c1ccc(O)cc1`, the Potency in [6] is 54.5 µM (active); in [8], 89.4 µM (active); in assay [11], 54.5 µM (active); in assay [14] it was 10.9 µM (active). Moreover, the Potency result in assay [1], in assay [2], in assay [4], in assay [5], in [7] and in [9] was “inactive” each time. Further, the Potency result in assay [10], in assay [12], in assay [13], in assay [15], in [16] and in assay [17] was “inactive” each time.
Regarding `COc1cc(/C=C/C(=O)CC(=O)/C=C/c2ccc(O)c(OC)c2)ccc1O`, the Potency in assay [6] was 9.75 µM (active); in assay [18], 21.8 µM (active); in assay [8] it was 28.4 µM (active); in assay [9], 24.5 µM (active); in assay [10], 54.8 µM (active); in assay [13], 19.4 µM (active). Further, the Potency in assay [16] is 39.2 µM (active). Besides, the Potency entry in assay [11] and in [14] was “inactive” in each case.
As for `Cc1ccc2nc(-c3ccc(N)cc3)sc2c1S(=O)(=O)O`, the Potency in assay [6] is 0.426 µM (active); in assay [8] it was 1.39 µM (active); in [11], 9.54 µM (active). For the same compound, the Potency result in [18], in [19], in assay [9], in assay [10], in assay [12] and in [15] was “inactive” in each case. Besides, in [16], the Potency result is “inactive”.
As for `CNCC[C@H](Oc1ccc(C(F)(F)F)cc1)c1ccccc1`, in assay [1], the Potency result was “inactive”.
As to `Nc1ncnc2c1ncn2[C@@H]1O[C@H](COP(=O)(O)OP(=O)(O)OP(=O)(O)OP(=O)(O)OC[C@@H]2O[C@H](n3cnc4c(N)ncnc43)[C@@H](O)C2O)C(O)[C@H]1O` (some centres not stated), the Potency result in assay [1], in assay [2], in assay [3], in [4] and in [5] was “inactive” throughout.
For `C[N+](C)(C)CCOP(=O)(O)OP(=O)([O-])OC[C@H]1O[C@@H](n2ccc(N)nc2=O)[C@H](O)C1O` (some centres not stated), the Potency entry in [1], in assay [2], in [3], in [4] and in assay [5] was “inactive” in each case.
Regarding `CC1=C(/C=C/C(C)=C/C=C/C(C)=C\C(=O)O)C(C)(C)CCC1`, the Potency is 0.0194 µM (active) in assay [6], 63.5 µM (active) in assay [8], 27.4 µM (active) in assay [11] and 34.8 µM (active) in assay [16]. Also, the Potency result in assay [1], in assay [5], in assay [18], in assay [19], in assay [9] and in assay [10] was “inactive” each time. In addition, the Potency entry in assay [12] and in assay [17] was “inactive” in each case.
Regarding `C[C@H]1O[C@@H](O[C@H]2CC[C@@]3(C)[C@H](CC[C@@H]4[C@@H]3C[C@@H](O)[C@]3(C)[C@@H](C5=CC(=O)OC5)CC[C@]43O)C2)C[C@H](O)[C@@H]1O[C@H]1C[C@H](O)[C@H](O[C@H]2C[C@H](O)[C@H](O[C@@H]3O[C@H](CO)[C@@H](O)[C@H](O)[C@H]3O)[C@@H](C)O2)[C@@H](C)O1`, the Potency result in assay [6], in [8], in assay [14], in assay [17] and in assay [20] was “inactive” in each case. Besides, the Potency in assay [18] is 0.168 µM (active); in assay [13], 0.335 µM (active); in [16], 0.379 µM (active).
On to `Nc1ncnc2c1ncn2C1CCCO1` (configuration not stated), for which the Potency result in assay [1], in assay [2], in [3], in assay [4] and in assay [5] was “inactive” throughout.
`O=C(CCCCCCCCc1cccnc1)N1CCC(C=C(c2ccccc2)c2ccccc2)CC1`: the Potency result in assay [6], in [8], in assay [14] and in [17] was “inactive” each time. In addition, the results for the Potency in assay [18] and in assay [16] were 54.5 µM (active) and 13.8 µM (active), respectively.
Consider `C=C1C[C@@]23CC[C@H]4[C@@](C)(CCC[C@@]4(C)C(=O)O)[C@@H]2CC[C@]1(O)C3`, for which the Potency entry in assay [1], in assay [2], in assay [3], in assay [4] and in assay [5] was “inactive” throughout.
On to `NCCCCN`, for which the Potency entry in [1], in [2], in [3], in assay [4] and in assay [5] was “inactive” in each case.
